Several values for one entry are separate records, joined by “and”; a condition that tells them apart may be missing. Identical values can stand only once. The campaign covered roughly 5,500 compounds. About 2,000 (36%) were called active. Roughly 18% stayed inconclusive and do not appear here. No stated cut-off is given here; in the data, active means normalized growth mostly below about 0.91 (no sharp cut-off); inconclusive means no clear call, values can overlap the other calls; inactive means mostly above about 0.92. The list shows a part of the results.
Assay: chemical genetic growth profiling, strain panel (AID 1159580);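 further: tested at 20 µM; growth read once vehicle control cultures reached saturation at 30 °C; 1 = growth at the plate median or of vehicle wells; lower values mean less growth of the strain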
Conditions: S. cerevisiae deletion strains, growth OD

Measured: normalized growth

NC(CO)C(=O)NNCc1ccc(O)c(O)c1O (configuration not stated)
inactive: locus YAL013W, strain DEP1, hits give low values 0.941 | locus YAL021C, strain ccr4, hits give low values 0.96 | locus YAL026C, strain drs2, hits give low values 0.977 | locus YAL030W, strain snc1, hits give low values 0.986 | locus YAL040C, strain CLN3, hits give low values 0.967 | locus YBL061C, strain skt5, hits give low values 0.999 | locus YBR009C, strain hhf1, hits give low values 0.971 | locus YBR021W, strain FUR4, hits give low values 1.02 | locus YBR023C, strain chs3, hits give low values 0.984 | locus YBR171W, strain sec66, hits give low values 0.996 | locus YBR229C, strain ROT2, hits give low values 1.02 | locus YBR231C, strain swc5, hits give low values 1 | locus YBR279W, strain paf1, hits give low values 0.97 | locus YCL011C, strain gbp2, hits give low values 0.946 | locus YCL016C, strain dcc1, hits give low values 0.977 | locus YCL029C, strain bik1, hits give low values 0.997 | locus YCL069W, strain vba3, hits give low values 0.968 | locus YCR088W, strain abp1, hits give low values 1 | locus YDL005C, strain med2, hits give low values 1.01 | locus YDL035C, strain GPR1, hits give low values 1.02 | locus YDL040C, strain nat1, hits give low values 1.01 | locus YDL074C, strain BRE1, hits give low values 0.98 | locus YDL101C, strain DUN1, hits give low values 0.99 | locus YDL185W, strain tfp1, hits give low values 1 | locus YDL192W, strain arf1, hits give low values 0.998 | locus YDR001C, strain nth1, hits give low values 0.982 | locus YDR069C, strain doa4, hits give low values 0.966 | locus YDR101C, strain arx1, hits give low values 0.971 | locus YDR137W, strain rgp1, hits give low values 0.91 | locus YDR150W, strain NUM1, hits give low values 1.03 | locus YDR159W, strain sac3, hits give low values 1.02 | locus YDR162C, strain NBP2, hits give low values 1.02 | locus YDR195W, strain ref2 1.03 | locus YDR297W, strain sur2, hits give low values 0.994 | locus YDR318W, strain mcm21, hits give low values 1 | locus YDR334W, strain swr1, hits give low values 0.982 | locus YDR335W, strain msn5, hits give low values 0.995 | locus YDR363W, strain ESC2, hits give low values 0.968 | locus YDR388W, hits give low values 0.99 | locus YDR392W, strain spt3, hits give low values 1.03 | locus YDR502C, strain sam2, hits give low values 0.988 | locus YEL003W, strain gim4, hits give low values 0.981 | locus YEL037C, strain rad23, hits give low values 0.98 | locus YEL061C, strain CIN8 (second series), hits give low values 0.981 | locus YEL061C, strain CIN8, hits give low values 1.01 | locus YER002W, strain NOP16, hits give low values 1 | locus YER015W, strain faa2, hits give low values 0.947 | locus YER016W, strain bim1, hits give low values 0.994 | locus YER110C, hits give low values 0.984 | locus YER111C, strain swi4, hits give low values 0.966 | locus YER155C, strain BEM2 (second series), hits give low values 1.08 | locus YER155C, strain BEM2, hits give low values 1 | locus YER167W, strain BCK2, hits give low values 1.02 | locus YFR010W, strain ubp6, hits give low values 0.989 | locus YGL078C, strain dbp3, hits give low values 0.993 | locus YGL086W, strain mad1, hits give low values 0.993 | locus YGL167C, strain pmr1, hits give low values 0.996 | locus YGL173C, strain kem1, hits give low values 1.01 | locus YGL227W, strain vid30, hits give low values 1.01 | locus YGL240W, strain doc1, hits give low values 1.06 | locus YGL248W, strain PDE1, hits give low values 1.01 | locus YGL253W, strain hxk2, hits give low values 0.958 | locus YGR078C, strain PAC10, hits give low values 0.995 | locus YGR135W, strain pre9, hits give low values 0.994 | locus YGR252W, strain gcn5, hits give low values 0.986 | locus YHR013C, strain ard1, hits give low values 0.987 | locus YHR030C, strain SLT2, hits give low values 1.02 and 1.05 | locus YHR079C, strain IRE1 (second series), hits give low values 1 | locus YHR079C, strain IRE1, hits give low values 1.06 | locus YHR094C, strain hxt1, hits give low values 1.01 | locus YHR129C, strain ARP1, hits give low values 1.01 | locus YHR142W, strain chs7, hits give low values 0.964 | locus YHR200W, strain rpn10, hits give low values 0.986 | locus YIL066C, strain RNR3, hits give low values 1.03 | locus YIL073C, strain SPO22, hits give low values 0.985 | locus YIL125W, strain kgd1, hits give low values 0.995 | locus YIR030C, strain dcg1, hits give low values 0.984 | locus YJL092W, strain hpr5, hits give low values 0.996 | locus YJL095W, strain BCK1 (second series), hits give low values 1 | locus YJL095W, strain BCK1, hits give low values 1.01 and 1.05 | locus YJL115W, strain asf1, hits give low values 1 | locus YJL129C, strain trk1, hits give low values 1.06 | locus YJL134W, strain LCB3, hits give low values 1.01 | locus YJL154C, strain vps35, hits give low values 0.993 | locus YJL164C, strain tpk1, hits give low values 0.953 | locus YJL166W, strain qcr8, hits give low values 1.02 | locus YJL168C, strain set2, hits give low values 1 | locus YJL187C, strain SWE1 (second series), hits give low values 0.988 | locus YJL187C, strain SWE1, hits give low values 0.983 | locus YJR043C, strain POL32, hits give low values 1.02
active: locus YGR229C, strain SMI1, hits give low values 0.775 | locus YHR027C, strain rpn1, hits give low values 0.911

From PubChem BioAssay AID1159580 (chemical genetic matrix, 2015)
